ALOX12 inhib: qHTS Assay for Inhibitors of 12-hLO (12-human lipoxygenase); 0.12% of 150,000 active; purified 12-hLO, xylenol orange hydroperoxide absorbance; AID 1452, 2008; Polyunsaturated fatty acid lipoxygenase ALOX12 (Homo sapiens), P18054; Potency, µM (titrated, usually from 57.1 µM), inactives show top-dose activity change, negative = inhibition, usual class: inhibitors; further: potency means the concentration at half of the fitted maximal effect; nearly all actives have a fitted effect of over 55% in size
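Lipoxygenase turnover measured by absorbance at 573 and 405 nm after Fe-XO development. Human 12hLO 150 nM, arachidonate 40 uM, pH 7.0 Hepes buffer with detergent; 15 min compound preincubation, 30 min reaction.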
HPGD block: qHTS Assay for Inhibitors of HPGD (15-Hydroxyprostaglandin Dehydrogenase) | purified HPGD, NADH fluorescence kinetic, PGE2 substrate | Potency, µM, for the others: top-dose activity change, negative = inhibition, most hits filed as inhibitors | 4.3% of 150,000 active | AID 894, 2007; active means well fitted inhibition curve with a large enough effect, not every such curve was filed as active; inconclusive means small, poorly fitted or top-dose-only effect, or another doubt; inactive means no such curve, though single readings can be large or run the other way; further: potency means the concentration at half of the fitted maximal effect
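NADH formation kinetics: reaction with 30 uM PGE2 and 1 mM NAD+ (final), 20 nM enzyme, Tris-HCl pH 8 with Tween 20, after 15 min compound preincubation at room temperature. Fluorescence change, last versus first of five reads.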
ALDH1A1 block: qHTS Assay for Inhibitors of Aldehyde Dehydrogenase 1 (ALDH1A1); Purified ALDH1A1, NADH fluorescence, propionaldehyde substrate; Potency, µM (highest dose often 75.3 µM), for the others: top-dose activity, negative = inhibition, usual class: inhibitors; Aldehyde dehydrogenase 1A1 (Homo sapiens), P00352; 7.3% of 220,000 active; active means well fitted inhibition curve with a large enough effect, not every such curve was filed as active; inconclusive means small, poorly fitted or top-dose-only effect, or another doubt; inactive means no such curve, though single readings can be large or run the other way;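 further: potency means the concentration at half of the fitted maximal effect; plate controls were no enzyme wells and a reference inhibitor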
Target sequence (P00352 whole entry, looked up): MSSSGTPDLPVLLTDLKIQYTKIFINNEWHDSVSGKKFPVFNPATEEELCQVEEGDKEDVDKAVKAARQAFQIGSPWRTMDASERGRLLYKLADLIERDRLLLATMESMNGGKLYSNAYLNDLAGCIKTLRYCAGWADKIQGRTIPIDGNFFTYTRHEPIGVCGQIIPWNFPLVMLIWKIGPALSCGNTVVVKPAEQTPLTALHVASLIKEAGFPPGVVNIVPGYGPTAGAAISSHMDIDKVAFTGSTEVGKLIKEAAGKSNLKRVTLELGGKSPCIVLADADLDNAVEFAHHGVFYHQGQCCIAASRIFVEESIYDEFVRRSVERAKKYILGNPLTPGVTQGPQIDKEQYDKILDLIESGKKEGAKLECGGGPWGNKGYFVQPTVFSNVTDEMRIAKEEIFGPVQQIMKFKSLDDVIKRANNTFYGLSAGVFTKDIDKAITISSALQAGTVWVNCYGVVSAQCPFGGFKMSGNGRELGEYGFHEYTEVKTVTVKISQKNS
IMPase Li cell: qHTS Assay for Identifying the Cell-Membrane Permeable IMPase Inhibitors: Potentiation with Lithium. 0.35% of 210,000 active. AID 1457, 2008. CHO-M1 cells, IP1 TR-FRET (IP-One), carbachol + lithium. Potency, µM (series often up to 59.4 µM), without a hit: at the highest dose activity, negative = IMPase inhibition, usual class: inhibitors;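 further: IP1 builds up when IMPase is blocked and the TR-FRET signal falls; potency means the concentration at half of the fitted maximal effect; plate controls were basal vehicle for no effect and high inhibitor control for full effect; nearly all actives have a fitted effect of over 50% in size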
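Test compounds were applied to CHO-M1 cells previously cultured for 16–30 h at 2000 per well. A small lithium amount accompanied them; after 30 min at 37C, IP1 was quantified by TR-FRET.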
NPSR antagonist: qHTS Assay for Antagonists of the Neuropeptide S Receptor: cAMP Signal Transduction. CHO-NPSR cells, cAMP TR-FRET, antagonist mode. Potency, µM (highest dose often 38.3 µM), without a hit: at the highest dose activity change, negative = inhibition, usual class: inhibitors. 1% of 220,000 active. AID 1461, 2008; further: potency means the concentration at half of the fitted maximal effect; nearly all actives have a fitted effect of over 50% in size
IMPase cell inh: qHTS Assay for Identifying the Cell-Membrane Permeable IMPase Inhibitors; 120,000 tested, under 10 active; CHO-M1 cells, IP1 accumulation, HTRF TR-FRET ratio; inhibition (IP1 accumulation), % at 46.1 µM; Inositol monophosphatase 1 (Rattus norvegicus), P97697; AID 901, 2007; active means well fitted curve in the direction sought with a large enough effect in the signal ratio, not every such curve was filed as active; inconclusive means small, poorly fitted or top-dose-only effect, or a change in a side signal; inactive means no such curve, though single readings can be large or run the other way; the % refers to the signal ratio;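 further: cells stimulated with carbachol in lithium chloride buffer; plate controls were DMSO basal wells for no effect and reference inhibitor wells for full effect; higher means more IMPase inhibition seen as more IP1 and lower FRET ratio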
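Elevated IP1 in lysates lowers TR-FRET signal (665/620 ratio and 620 channel reported). Cells were CHO-M1, given carbachol (50 uM as added) plus 50mM LiCl, pH 7.4, 30 min, 37C; compounds titrated up to 46 uM; AC50 by Hill equation.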
* = called active by the depositor; ? = inconclusive; · = no result shown; [ ] = dose if it differs, or a comment. In the library only some 8.9% were active in any assay of this set; here they are far more common. Unless noted, the call rests on the fitted dose curve; in most records, active means well fitted curve in the direction sought with a large enough effect; inconclusive means small, poorly fitted or top-dose-only effect, or another doubt; inactive means no such curve, though single readings can be large; an effect the other way counts as inactive or inconclusive. Unless noted, on the % scale 0 is the no-effect control and ±100 the full control effect.

SMILES	ALOX12 inhib	HPGD block	ALDH1A1 block	IMPase Li cell	NPSR antagonist	IMPase cell inh
Cc1ccc(/C=N/N=C/c2ccc(C)cc2)cc1	-2.5%	-3.3%	12.7%	-13.6%	9.0%	·
Cc1cccc(NC(=O)c2ccccc2Br)n1	-8.4%	25.1µM*	?	-3.6%[38.3 µM]	-7.0%[46.1 µM]	4.9
CCOC(=O)c1ccccc1NC(=O)c1ccccc1SC	-23.9%	-10.5%	14.1µM*	28.8%[38.3 µM]	?	12.3
Cn1c(=O)c([N+](=O)[O-])c(NCc2ccccc2)c2ccccc21	-4.4%	6.31µM*	15.8µM*	16.9%[38.3 µM]	-12.1%[46.1 µM]	-0.6
COc1cccc(C2=NOC(C(=O)NC(C)(C)C)C2)c1 (stereo not drawn)	-1.2%	-8.0%	3.1%	-16.3%[38.3 µM]	-15.2%[46.1 µM]	0.9
FC(F)(F)c1cnc(N2CCN(C(=S)NCc3ccccc3)CC2)c(Cl)c1	·	·	0.7%	·	49.8%	·
Cc1cccc(NC(=O)CSc2nc3nc4c(cc3c(=O)n2-c2ccccc2)CCCC4)c1	-3.4%	-25.0%	?	-12.1%	-17.1%	-8.5
O=C(NCc1ccc(F)cc1)c1ccc(Nc2nc3ccccc3n3nnnc23)cc1	·	·	·	·	·	5.2
CCOC(=O)Cc1[nH]nc2c1C(Cc1ccccc1)C(C#N)=C(N)O2 (stereo not drawn)	·	·	2.0%	·	7.6%	·
CCOc1ccc(OCC)c(S(=O)(=O)N2CCCCC2C)c1 (stereo not drawn)	-3.7%	-10.2%	-0.4%	22.3%[38.3 µM]	-5.0%[46.1 µM]	4.7
CCOC(=O)c1c(NC(=S)Nc2ccc(Cl)cc2)sc2c1CCN(C)C2	-4.3%	-27.2%	25.1µM*	5.5%	-21.7%	·
Cc1cc2c(c(=O)n1Cc1ccco1)C(c1cccnc1)C(C#N)=C(N)O2 (stereo not drawn)	-24.9%	-18.8%	7.51µM*	3.3%[38.3 µM]	-14.9%[46.1 µM]	5.2
CCOC(=O)C1CCCCN1Cc1cccc(OC)c1OC (stereo not drawn)	-4.8%	6.4%	?	17.9%[38.3 µM]	-6.0%[46.1 µM]	-6.8
c1ccc(CSc2n[nH]c(-c3ccco3)n2)cc1	-0.8%	12.6µM*	-5.1%	12.7%[38.3 µM]	-5.1%[46.1 µM]	?
COc1ccc(C2(CNC(=O)/C=C\c3ccco3)CCCC2)cc1OC	-16.5%	?	3.55µM*	21.4%[38.3 µM]	14.0%[46.1 µM]	4.1[1.84 µM]
CCCCCOc1ccccc1C(=O)NCCCC(=O)O	4.9%	·	1.3%	·	-5.6%[46.1 µM]	8.0
O=C(CCCn1c(=S)[nH]c2ccccc2c1=O)NC1CCCC1	-3.5%	14.1µM*	?	-2.9%[38.3 µM]	1.7%[46.1 µM]	-11.6
COc1ccc(C(=O)/C=C/c2ccc(OC)c(O)c2)c(F)c1	-26.6%	31.6µM*	4.1%	-0.8%	-22.1%[46.1 µM]	4.2
COc1cccc(C2=CC(c3cccc(OC)c3OC(F)F)n3nnnc3N2)c1 (stereo not drawn)	5.6%	-16.9%	-1.6%	17.1%[38.3 µM]	-22.3%[46.1 µM]	0.1
O=C(CSc1nc(O)cc(=O)[nH]1)N1CCCc2ccccc21	-1.7%	17.8µM*	22.4µM*	15.9%[38.3 µM]	-9.6%[46.1 µM]	-0.5
C=CCn1c(SCC(=O)O)nnc1-c1ccc(C(C)(C)C)cc1	-2.5%	-20.9%	?	2.0%[38.3 µM]	0.9%[46.1 µM]	0.6
N#C/C(=C\c1cccc([N+](=O)[O-])c1)C(=O)NCC1CCCO1 (stereo not drawn)	·	·	1.9%	25.7%	-2.4%	·
Cc1cc(NC(=O)CN2CCC(O)CC2)nc2c1c(=O)oc1ccccc12	·	·	·	·	·	-15.6
